Experimental data published in PubChem BioAssay (Tox21).
Records with an inconclusive call do not appear. A call without a number means that no potency is given here. Active and inactive are the calls of the source. Unless noted, calls follow the shape of the full dose curve.

Experiments:
[1] = target: Estrogen receptor beta (Homo sapiens) (UniProt Q92731); assay: qHTS assay to identify small molecule agonists of the estrogen receptor beta (ER-beta) signaling pathway (AID 1259377; active = well fitted activation curve with a large enough effect in the signal ratio in the repeat runs, not every such curve was filed as active; the % refers to the signal ratio)
Sequence of Estrogen receptor beta (Homo sapiens) (Q92731 whole entry, looked up): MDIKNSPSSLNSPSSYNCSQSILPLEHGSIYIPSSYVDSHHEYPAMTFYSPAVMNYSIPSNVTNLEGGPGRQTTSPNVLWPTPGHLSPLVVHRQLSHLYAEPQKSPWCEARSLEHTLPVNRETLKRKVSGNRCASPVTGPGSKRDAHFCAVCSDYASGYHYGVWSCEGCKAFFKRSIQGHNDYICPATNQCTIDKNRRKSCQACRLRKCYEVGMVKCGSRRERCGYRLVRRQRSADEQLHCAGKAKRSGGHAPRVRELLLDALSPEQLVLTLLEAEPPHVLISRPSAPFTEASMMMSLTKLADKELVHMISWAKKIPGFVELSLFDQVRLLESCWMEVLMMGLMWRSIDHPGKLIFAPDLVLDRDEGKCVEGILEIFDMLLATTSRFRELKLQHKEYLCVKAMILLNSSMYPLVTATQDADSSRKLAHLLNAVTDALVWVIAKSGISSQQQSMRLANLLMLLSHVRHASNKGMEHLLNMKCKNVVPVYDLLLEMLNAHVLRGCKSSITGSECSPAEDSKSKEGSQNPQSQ
Method in brief: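 A UAS-controlled beta-lactamase reporter in ER-beta-UAS-bla HEK293T cells reports receptor activation. Compounds act for 16 hr at 37C in 2% charcoal-stripped serum, and a FRET substrate is read by fluorescence after 2 hours.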

[2] = target: Estrogen receptor beta (Homo sapiens) (UniProt Q92731); assay: qHTS assay to identify small molecule antagonists of the estrogen receptor beta (ER-beta) signaling pathway (AID 1259378; active = well fitted inhibition curve with a large enough effect in the signal ratio in the repeat runs, not every such curve was filed as active; the % refers to the signal ratio; also: potency is read from the fitted curve at half-maximal effect)
Method in brief: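 Antagonist mode: compounds added to beta-lactamase reporter HEK293T ER-beta-UAS cells stimulated with E2 (1nM final), 16 hr at 37C. LiveBLAzer B/G FRET substrate, 2 hours room temperature, fluorescence read-out.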

[3] = qHTS assay to identify small molecule agonists of the androgen receptor (AR) signaling pathway in the presence of an antagonist - cell viability counter screen (AID 1259379; active = well fitted curve in the direction sought with a large enough effect in the repeat runs; an effect the other way counts as inactive or inconclusive; also: nearly all actives have a fitted effect of over 25% in size; also: potency is read from the fitted curve at half-maximal effect)
Method in brief: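 MDA-kb2 cells (MMTV-luciferase, AR/GR), 3,000/well, 5 h attachment, then 3.0 µM nilutamide (final) and compounds at 15 concentrations. Viability by CellTiter-Fluor fluorescence after 16 h at 37 °C, 0% CO2, in the reporter wells.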

[4] = qHTS assay to identify small molecule agonists of the estrogen receptor beta (ER-beta) signaling pathway - cell viability counter screen (AID 1259380; active = well fitted curve in the direction sought with a large enough effect in the repeat runs; an effect the other way counts as inactive or inconclusive; also: nearly all actives have a fitted effect of over 30% in size; also: potency is read from the fitted curve at half-maximal effect)
Method in brief: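 ER-beta-UAS-bla HEK293T cells in medium with 2% charcoal-stripped FBS, pre-incubated 6 hr, then treated 16 hr at 37C. Cytotoxicity read in the same wells by CellTiter-Glo luminescence after 30 min at room temperature.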

[5] = qHTS assay to identify small molecule antagonists of the estrogen receptor beta (ER-beta) signaling pathway - cell viability counter screen (AID 1259382; active = well fitted curve in the direction sought with a large enough effect in the repeat runs; an effect the other way counts as inactive or inconclusive; also: nearly all actives have a fitted effect of over 55% in size; also: potency is read from the fitted curve at half-maximal effect)
Method in brief: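 ER-beta-UAS-bla HEK293T cells in 2% charcoal-stripped FBS medium, treated with compound plus 1 nM 17-beta-estradiol for 16 h at 37C. Viability read by CellTiter-Glo luminescence after 30 min at room temperature in the same wells.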

[6] = target: Estrogen receptor (Homo sapiens) (UniProt P03372); assay: qHTS assay to identify small molecule agonists of the estrogen receptor alpha (ER-alpha) signaling pathway in the presence of an antagonist (AID 1259383); also: top concentration of the series differs between compounds; nearly all actives have a fitted effect of over 15% in size
Sequence of Estrogen receptor (Homo sapiens) (P03372 whole entry, looked up): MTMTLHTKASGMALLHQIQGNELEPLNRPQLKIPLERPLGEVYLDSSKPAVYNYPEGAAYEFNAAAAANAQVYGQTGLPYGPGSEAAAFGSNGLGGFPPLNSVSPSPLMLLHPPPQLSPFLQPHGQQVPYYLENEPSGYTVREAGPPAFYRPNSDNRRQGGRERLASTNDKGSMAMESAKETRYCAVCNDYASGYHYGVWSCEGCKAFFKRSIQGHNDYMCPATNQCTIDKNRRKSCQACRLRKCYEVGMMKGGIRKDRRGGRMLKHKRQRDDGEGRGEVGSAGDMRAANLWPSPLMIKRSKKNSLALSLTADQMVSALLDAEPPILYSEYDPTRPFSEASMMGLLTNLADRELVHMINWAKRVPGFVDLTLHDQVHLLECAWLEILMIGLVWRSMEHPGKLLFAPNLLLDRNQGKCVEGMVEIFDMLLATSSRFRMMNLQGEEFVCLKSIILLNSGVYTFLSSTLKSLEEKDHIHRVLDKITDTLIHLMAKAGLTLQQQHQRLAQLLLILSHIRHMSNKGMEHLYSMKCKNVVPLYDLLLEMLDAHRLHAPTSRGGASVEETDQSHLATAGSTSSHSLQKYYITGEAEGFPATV
Method in brief: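 VM7Luc4E2 cells express endogenous full-length ER-alpha with an ERE-luciferase reporter and were hormone-deprived for 5 days. Compounds at 15 concentrations were added with 10.0nM ICI-182,780 for 22hr at 37C. Luminescence was read with ONE-Glo.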

[7] = qHTS assay to identify small molecule agonists or antagonists of the thyroid stimulating hormone receptor (TSHR) signaling pathway - wild type cell line counter screen (AID 1259384)
Method in brief: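 Counter screen in untransfected Hek293: compounds (15-point titration, triplicate) plus phosphodiesterase inhibitor Ro20-1724 added after 18 h plating; 30 min RT. Intracellular cAMP via competitive d2/cryptate immunoassay, 1 h incubation.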

[8] = target: Thyrotropin receptor (Homo sapiens) (UniProt P16473); assay: qHTS assay to identify small molecule antagonists of the thyroid stimulating hormone receptor (TSHR) signaling pathway (AID 1259385); also: nearly all actives have a fitted effect of over 20% in size; also: potency is read from the fitted curve at half-maximal effect
Sequence of Thyrotropin receptor (Homo sapiens) (P16473 whole entry, looked up): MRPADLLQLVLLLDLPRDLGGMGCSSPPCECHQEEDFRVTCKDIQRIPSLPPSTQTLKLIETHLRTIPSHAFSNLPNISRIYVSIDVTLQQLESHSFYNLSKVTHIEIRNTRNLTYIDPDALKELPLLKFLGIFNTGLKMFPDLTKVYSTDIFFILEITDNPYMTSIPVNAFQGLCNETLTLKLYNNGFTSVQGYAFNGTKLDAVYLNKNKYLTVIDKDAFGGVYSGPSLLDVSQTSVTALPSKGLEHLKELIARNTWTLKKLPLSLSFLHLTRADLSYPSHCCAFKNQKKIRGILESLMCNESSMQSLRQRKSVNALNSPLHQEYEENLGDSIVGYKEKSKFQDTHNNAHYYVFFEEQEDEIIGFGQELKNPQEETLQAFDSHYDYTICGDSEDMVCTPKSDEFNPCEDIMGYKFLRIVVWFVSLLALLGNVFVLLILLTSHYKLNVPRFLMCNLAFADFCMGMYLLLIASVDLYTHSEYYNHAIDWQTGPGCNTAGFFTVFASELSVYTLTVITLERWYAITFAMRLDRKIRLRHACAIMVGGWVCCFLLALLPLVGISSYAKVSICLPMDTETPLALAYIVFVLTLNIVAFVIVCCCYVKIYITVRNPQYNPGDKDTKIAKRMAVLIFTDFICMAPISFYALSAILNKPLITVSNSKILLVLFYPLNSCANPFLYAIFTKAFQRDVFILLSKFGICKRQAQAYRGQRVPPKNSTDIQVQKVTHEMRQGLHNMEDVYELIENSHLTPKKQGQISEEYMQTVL
Method in brief: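 Antagonist mode: compound-treated TSHR-expressing HEK293 cells were stimulated with 1.5 ng/mL TSH (final) in presence of Ro20-1724 for 30 min at RT. HTRF cAMP detection after 1 h; each compound tested at 15 concentrations, triplicate.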

[9] = target: Androgen receptor (Homo sapiens) (UniProt P10275); assay: qHTS assay to identify small molecule agonists of the androgen receptor (AR) signaling pathway in the presence of an antagonist (AID 1259381); also: nearly all actives have a fitted effect of over 15% in size
Sequence of Androgen receptor (Homo sapiens) (P10275 whole entry, looked up): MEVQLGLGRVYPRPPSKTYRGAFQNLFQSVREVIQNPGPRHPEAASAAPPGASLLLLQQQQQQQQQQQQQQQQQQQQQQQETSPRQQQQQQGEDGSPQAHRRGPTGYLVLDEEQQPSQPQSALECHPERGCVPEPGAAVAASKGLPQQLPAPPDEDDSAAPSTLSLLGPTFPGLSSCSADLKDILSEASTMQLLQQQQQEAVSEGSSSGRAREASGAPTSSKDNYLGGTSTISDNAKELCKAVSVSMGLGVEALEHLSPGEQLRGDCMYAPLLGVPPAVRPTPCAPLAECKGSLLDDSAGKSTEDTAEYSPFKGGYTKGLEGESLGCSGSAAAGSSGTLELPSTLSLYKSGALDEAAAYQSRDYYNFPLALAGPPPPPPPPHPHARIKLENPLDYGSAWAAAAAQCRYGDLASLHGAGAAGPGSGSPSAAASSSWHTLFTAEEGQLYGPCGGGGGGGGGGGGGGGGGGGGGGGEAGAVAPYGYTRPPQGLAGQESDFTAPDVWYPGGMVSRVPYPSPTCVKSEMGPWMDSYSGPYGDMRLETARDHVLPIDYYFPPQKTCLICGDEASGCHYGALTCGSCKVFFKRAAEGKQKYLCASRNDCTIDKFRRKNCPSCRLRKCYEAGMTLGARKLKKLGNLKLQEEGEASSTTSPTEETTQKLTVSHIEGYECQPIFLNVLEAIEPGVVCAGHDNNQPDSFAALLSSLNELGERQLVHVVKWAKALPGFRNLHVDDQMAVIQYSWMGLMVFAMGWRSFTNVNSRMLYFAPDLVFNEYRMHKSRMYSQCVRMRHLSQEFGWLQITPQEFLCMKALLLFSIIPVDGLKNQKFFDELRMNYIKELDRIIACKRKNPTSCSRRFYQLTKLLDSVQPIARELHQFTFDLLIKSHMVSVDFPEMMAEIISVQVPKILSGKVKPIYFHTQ
Method in brief: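 MDA-kb2 cells carrying MMTV-luciferase (AR/GR responsive), 3,000 cells/well, co-treated with 3.0 uM nilutamide final. Compounds at 15 concentrations, 16 hr at 37C without CO2. Luciferase luminescence read after 30 min with ONE-Glo.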

[10] = qHTS assay to identify small molecule antagonists of the sonic hedgehog signaling (Shh) pathway (AID 1259369); also: nearly all actives have a fitted effect of over 45% in size; also: potency is read from the fitted curve at half-maximal effect
Method in brief: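 NIH/3T3-derived Gli1-Luc reporter cells plated 4 h, dosed with compound, then stimulated with conditioned medium for 24 h at 37 C. Firefly luciferase luminescence read after 30 min with detection reagent at room temperature.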

Row | SMILES | Potency [1] | Potency [2] | Potency [3] | Potency [4] | Potency [5] | Potency [6] | outcome [7] | Potency [8] | Potency [9] | Potency [10]
1 | O=C(N[C@@H](c1ccccc1)[C@@H]1CCCCN1)c1cccc(C(F)(F)F)c1Cl | inactive | 43.3 µM (active) | 17.2 µM (active) | 54.5 µM (active) | 61.1 µM (active) | inactive | inactive | inactive | – | –
2 | N#C/C(=C1\SCC(c2ccccc2Cl)S1)n1ccnc1 (stereo unspecified) | inactive | – | inactive | inactive | inactive | – | inactive | inactive | inactive | –
3 | CC(C)C(OC(=O)c1ccccc1)C(C)(C)COC(=O)c1ccccc1 (stereo unspecified) | – | – | inactive | – | inactive | – | inactive | inactive | – | inactive
4 | Cc1cnc(C)c(C)n1 | – | – | inactive | – | – | – | inactive | inactive | – | inactive
5 | CC(C)(CCl)c1ccccc1 | inactive | inactive | inactive | – | inactive | inactive | inactive | inactive | – | –
6 | CC(C)C(=O)O | – | – | inactive | – | inactive | – | – | – | – | inactive
7 | Nc1ccc(Cl)cc1[N+](=O)[O-] | – | – | – | inactive | inactive | inactive | inactive | inactive | inactive | inactive
8 | COC(=O)CC(=O)C(C)(C)C | – | – | inactive | – | – | inactive | inactive | inactive | – | inactive
9 | Fc1c(F)c(F)c(Br)c(F)c1F | – | – | inactive | inactive | inactive | – | inactive | inactive | – | inactive
10 | Nc1ccc(S(=O)(=O)O)cc1 | – | – | inactive | – | inactive | – | – | – | – | inactive
11 | CCc1cccc(N(C)C(N)=Nc2cccc3ccccc23)c1 | inactive | inactive | inactive | 2.66 µM (active) | inactive | – | inactive | – | inactive | –
12 | Nc1nccs1 | inactive | inactive | inactive | inactive | inactive | – | – | – | – | –
13 | CC(COc1ccc(C(C)(C)C)cc1)OS(=O)OCCCl (stereo unspecified) | – | – | – | – | inactive | inactive | inactive | inactive | – | 1.94 µM (active)
14 | CC(C)OCC1CO1 (stereo unspecified) | inactive | inactive | inactive | inactive | inactive | inactive | – | – | – | –
15 | Brc1cc(-c2ccc(Br)c(Br)c2Br)cc(Br)c1Br | inactive | inactive | inactive | inactive | inactive | inactive | inactive | inactive | – | –
16 | C=CC(C)(C)CC(=O)OC | – | – | – | 5.46 µM (active) | inactive | – | inactive | inactive | – | 27.4 µM (active)

Row | SMILES | Potency [1] | Potency [2] | Potency [3] | Potency [4] | Potency [5] | Potency [6] | outcome [7] | Potency [8] | Potency [9] | Potency [10]
17 | Cc1ccc(S(=O)(=O)NC2CCCCC2)cc1 | inactive | inactive | inactive | inactive | inactive | – | inactive | inactive | – | –
18 | OCCSc1ccccc1 | – | – | inactive | – | – | inactive | inactive | inactive | – | inactive
19 | Fc1ccccc1[C@@H](F)COC1CCC(Nc2ncnc3[nH]ncc23)CC1 (stereo partly specified) | – | – | – | 68.6 µM (active) | – | – | inactive | – | inactive | 12.2 µM (active)
20 | CN1CCN(CCCN2c3ccccc3Sc3ccc(S(=O)(=O)N(C)C)cc32)CC1 | – | – | inactive | – | 23.7 µM (active) | – | inactive | 29.8 µM (active) | – | 13.3 µM (active)
21 | CCCCC(CC)CNCC(CC)CCCC (stereo unspecified) | – | – | inactive | inactive | inactive | – | inactive | inactive | – | inactive
22 | CCC1(C)CC(=O)NC1=O (stereo unspecified) | – | – | inactive | – | inactive | inactive | – | – | – | inactive
23 | CC1=C(/C=C/C(C)=C\C=C\C(C)=C\C(=O)O)C(C)(C)CCC1 | – | – | – | – | – | inactive | – | – | – | inactive
24 | NC(=O)Cn1c(=O)cc(CCN2CCN(c3nccc4sccc34)CC2)c2ccc(F)cc21 | – | – | – | – | inactive | inactive | – | – | – | 4.86 µM (active)
25 | C=CCNc1nc(NCC=C)nc(N2CCN(C(c3ccc(F)cc3)c3ccc(F)cc3)CC2)n1 | – | – | – | – | inactive | inactive | inactive | 9.44 µM (active) | inactive | inactive
26 | Cc1occc1C(=O)Nc1ccc(C(=O)N2CCC(F)(F)/C(=C\C(=O)N3CCC(N4CCCCC4)CC3)c3ccccc32)cc1 | inactive | inactive | inactive | – | inactive | inactive | inactive | inactive | inactive | –
27 | COCCOC(=O)C1=C(C)NC(C)=C(C(=O)OC/C=C/c2ccccc2)C1c1cccc([N+](=O)[O-])c1 (stereo unspecified) | – | – | inactive | inactive | inactive | inactive | inactive | inactive | – | –
28 | COc1ccc(C(=O)c2cccc(O)c2)c(OC)c1 | – | 43.2 µM (active) | inactive | – | inactive | – | – | – | inactive | –
29 | C=CC(C)(O)CCCC(C)CCCC(C)CCCC(C)C (stereo unspecified) | inactive | – | inactive | inactive | inactive | inactive | inactive | inactive | – | –
30 | O=C(CCCN1CCN(c2ccc(F)cc2)CC1)NC1c2ccccc2CSc2ccccc21 (stereo unspecified) | inactive | – | inactive | – | – | inactive | inactive | – | – | –
31 | CCCCC(=O)O[C@]1(C(=O)CO)[C@@H](C)C[C@H]2[C@@H]3CCC4=CC(=O)C=C[C@]4(C)[C@@]3(F)[C@@H](O)C[C@@]21C | – | – | inactive | 15.4 µM (active) | – | inactive | inactive | – | – | –
